Measured values published in ChEMBL document CHEMBL3988442, “University of Dundee, Small-Polar-MMV Screening Library” (2021).

What was measured:
[1] = molecular target: T1, Aspartate--tRNA(Asp/Asn) ligase (Mycobacterium tuberculosis (strain ATCC 25618 / H37Rv)) (UniProt P9WFW3); experiment: Assay for Asp RNA synthetase-1 from Mycobacterium tuberculosis; format: functional; parameters: scale not given: direction of the effect not stated beside the values; conditions: 30 µM; note: in the data most compounds retested in dose-response had high values
T1 sequence (whole entry): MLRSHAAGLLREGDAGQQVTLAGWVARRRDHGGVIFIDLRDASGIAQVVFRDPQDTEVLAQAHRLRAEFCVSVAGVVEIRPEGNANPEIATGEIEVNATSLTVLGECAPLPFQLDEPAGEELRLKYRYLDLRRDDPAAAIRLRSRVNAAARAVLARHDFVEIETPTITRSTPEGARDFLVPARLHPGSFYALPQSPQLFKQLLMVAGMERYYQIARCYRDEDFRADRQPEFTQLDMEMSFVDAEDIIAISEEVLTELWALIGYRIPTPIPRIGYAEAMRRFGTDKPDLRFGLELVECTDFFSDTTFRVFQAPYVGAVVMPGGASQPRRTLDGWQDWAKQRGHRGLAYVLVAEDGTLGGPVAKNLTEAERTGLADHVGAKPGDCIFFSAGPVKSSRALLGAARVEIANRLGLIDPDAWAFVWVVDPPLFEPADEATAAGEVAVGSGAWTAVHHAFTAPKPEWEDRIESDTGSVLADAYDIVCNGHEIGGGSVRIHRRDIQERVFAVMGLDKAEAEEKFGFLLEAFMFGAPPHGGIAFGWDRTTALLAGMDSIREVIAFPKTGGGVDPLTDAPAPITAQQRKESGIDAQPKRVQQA

[2] = molecular target: Shiga toxin 2 (Escherichia coli O157:H7) (UniProt P09385+P09386); experiment: E. coli 0.157:H7 Shiga Toxin SOP - stx2 screening assay; format: functional; parameters: scale not given: direction of the effect not stated beside the values; conditions: 30 µM

Row | Compound | Percent Effect [1] [%] | Percent Effect [2] [%]
1 | Cc1nc(CN2C(=O)CC[C@@H]3[C@H]2CCN3C(=O)NC2CC2)cs1 | -0.474 | -11.4
2 | CC(C)Sc1nnc(CCNC(=O)OC(C)(C)C)o1 | -0.987 | -76.8
3 | c1cnn(CCNCc2csc(-c3ccsc3)n2)c1 | -3.52 | -113
4 | Cn1ccc(CN2CCC(COC3CCCC3)CC2)cc1=O | -0.509 | -19.3
5 | O=C(CSC1CCc2ccccc2NC1=O)NCCc1ccco1 (stereo unspecified) | -3.17 | -9.27
6 | O=C(Nc1cnccn1)[C@@H]1COC[C@H]2CN(C3CCCC3)C[C@H]21 | -5.7 | 18
7 | Cc1ccc(CNC(=O)NCCCn2nc3ccccn3c2=O)s1 | 7.2 | 0.512
8 | CCn1ncc2c1C(COCC1CC1)CN(C(=O)c1cccs1)C2 (stereo unspecified) | -1.73 | 33.1
9 | NC(=O)c1cc(C2CCCN(CCOCC(F)(F)F)C2)n[nH]1 (stereo unspecified) | -1.37 | -3.62
10 | COCCN(C)C(=O)c1ccc(OC)cc1O | 0.638 | -28.1
11 | CSCC(=O)N1CCCC(n2ccnc2C(C)C)C1 (stereo unspecified) | -2.84 | 28.1
12 | O=C(CCc1cc2n(n1)CCN(Cc1ncc[nH]1)C2)N1CCCC1 | -0.827 | -2
13 | C=C(Cl)CN1CCC(C(=O)c2cc(F)ccc2F)CC1 | -0.256 | 18.4
14 | Cc1cc(N2CCC(NC(=O)C3CC3)CC2)nc(-c2ccncc2)n1 | 0.463 | -21.4
15 | CC(=O)NCC(=O)N1CCn2cc(CN3CCN(C)CC3)nc2C1 | 1.6 | -27.6
16 | Cc1nc(CN2CCC(N(C)Cc3noc(C(C)C)n3)C2)cs1 (stereo unspecified) | 8.39 | -23.4
17 | COCCNc1nc2c(c(NCc3ccncc3)n1)CCNCC2 | 2.58 | -12.3
18 | COc1ccc(NC(=O)N2CCCC2c2ccco2)cc1OC (stereo unspecified) | 1.24 | -11.9
